Experimental data from PubChem BioAssay (Tox21).
Records with an inconclusive call do not appear. Activity calls are given as the source filed them. The call rests on the fitted dose curve.

Experiment: qHTS assay for small molecule disruptors of the mitochondrial membrane potential - cell viability (AID 720634);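 further: human HepG2 liver cancer cells; nearly all actives have a fitted effect of over 20% in size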
Settings: HepG2 viability, ATP luminescence (CellTiter-Glo), 1 h; series mostly up to 83.2 µM
Excerpt: U.S. Tox21 Program National Center for Advancing Translational Sciences [NCATS] NIH Chemical Genomics Center [NCGC] U.S. Environmental Protection Agency [EPA] National Institutes of Environmental Health Sciences [NIEHS] National Toxicology Program [NTP] U.S. Food and Drug Administration [FDA] Tox21 Assay Overview: Mitochondrial membrane potential (MMP), one of the parameters for mitochondrial function, is generated by mitochondrial electron transport chain that creates an electrochemical gradient by a series of redox reactions. This gradient drives the synthesis of ATP, a crucial molecule for various cellular processes. Measuring MMP in living cells is commonly used to assess the effect of chemicals on mitochondrial function; decreases in MMP can be detected using lipophilic cationic fluorescent dyes. […] The dye accumulates in the mitochondria of healthy cells as aggregates, with red fluorescence. The mitochondrial potential decreases and the dye could not accumulate in the mitochondria and remains in the cytoplasm in monomers, with green fluorescence. In addition to the mitochondrial potential assay, these cells were also used to test the cytotoxicity by determining the cell viability in the culture based on the quantitation of ATP present. The cytotoxicity was measured in the same assay well of MMP assay.
Tox21 Assay Protocol Summary: 2,000 HepG2 cells in 5 uL/well were dispensed into black, clear-bottom 1536-well plates using a Multidrop Combi (Thermo Scientific) dispenser. The assay plates were incubated for an overnight at 37 C to allow cells to attach to the wells, followed by the transfer of 23 nL compound or DMSO vehicle by a pin tool (Kalypsys). The plates were incubated for 1 hr at 37 C and 5% CO2, followed by the addition of 5 uL of 2X m-MPI dye into each well using Flying Reagent Dispenser (Aurora Discovery) and then CellTiter-Glo reagent was added at 4 uL/well and incubated 30 min at room temperature. Then luminescence intensity was quantified on a ViewLux CCD-based plate reader.

| Structure (SMILES) | outcome |
| --- | --- |
| Cc1ccccc1OCC(=O)O | inactive |
| O=C(CCBr)N1CCN(C(=O)CCBr)CC1 | inactive |
| Cc1ccc(O)c(C(=O)c2ccccc2)c1 | inactive |
| CC/C=C\CCOC(=O)c1ccccc1 | inactive |
| COc1cc2nc(N3CCN(C(=O)C4CCCO4)CC3)nc(N)c2cc1OC (stereo not given) | inactive |
| CC1(C)S[C@@H]2[C@H](NC(=O)Cc3ccccc3)C(=O)N2[C@H]1C(=O)O (tested in a mixture with another compound) | inactive |
| CCC(C)SSC(C)CC (stereo not given) | inactive |
| NS(=O)(=O)c1cc2c(cc1C(F)(F)F)NCNS2(=O)=O | inactive |
| CCCCCCCCCCCCCC(=O)OCC | inactive |
| CCCCNCC | inactive |
| C=CC(=O)OCC[N+](C)(C)C | inactive |
| CCOC(=O)CC | inactive |
| CCOCCOCCOC(C)=O | inactive |
| Cc1ccc2cccnc2c1 | inactive |
| NC(=O)CC[C@@H](N)C(=O)O | inactive |
| CCC(=O)OCCOc1ccccc1 | inactive |
| O=C(O)/C=C(\CC(=O)O)C(=O)O | inactive |
| O=C1CC2(CCCC2)CC(=O)N1CCNCC1COc2ccccc2O1 (stereo not given) | inactive |
| CCCCCCCCCCCBr | inactive |
| O=C(O)CCC(=O)Nc1ccc(S(=O)(=O)Nc2nccs2)cc1 | inactive |

| Structure (SMILES) | outcome |
| --- | --- |
| O=S(=O)(O)c1cc(I)c(O)c2ncccc12 | inactive |
| CCCCOCCCC | inactive |
| CCCOc1ccc(C(=O)OCCN(CC)CC)cc1N | inactive |
| CN(C)c1cc(NC(=O)CNC(C)(C)C)c(O)c2c1C[C@H]1C[C@H]3[C@H](N(C)C)C(=O)C(C(N)=O)=C(O)[C@@]3(O)C(=O)C1=C2O | inactive |
| CC(C)(C)OC(=O)c1ccccc1C(=O)O | inactive |
| CC(O)C(CO)C(C)O (stereo not given) | inactive |
| NCC1CCC(C(=O)Oc2ccc(CCC(=O)O)cc2)CC1 (stereo not given) | inactive |
| O=c1[nH]c(=O)c2cn[nH]c2[nH]1 | inactive |
| O=C1c2ccccc2C(=O)N1CO | inactive |
| CCCCCCC(=O)c1ccccc1 | inactive |
| CC(C)(C)NCC(O)COc1cccc2c1CCC(=O)N2 (stereo not given) | inactive |
| C=CC(C)(CCC=C(C)C)OC(=O)C(C)C (stereo not given) | inactive |
| CN(C)c1ccncc1 | inactive |
| CC(C)c1cc(C(C)C)cc(C(C)C)c1 | inactive |
| CC(C)(C)C(=O)NCCCC(=O)O | inactive |
| C[n+]1ccccc1/C=N/O | inactive |
| COc1cnc(NS(=O)(=O)c2ccc(N)cc2)nc1 | inactive |
| CCCCCCCC(=O)N(C)C | inactive |
| N=C(N)N1CCc2ccccc2C1 | inactive |
| C=CC(=O)OCCOCCOCC | inactive |
